Rows were chosen to be rich in hits. Some 2.9% of all compounds tested hit in one or more screens of this group.
PAFAH1B2 inh: blocks human PAF acetylhydrolase 1b catalytic subunit 2; P68402; recombinant PAFAH1B2, FP-rhodamine activity probe, fluorescence polarization; inhibition, % at 3.39 µM; 340,000 tested, 1.2% active;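 active = inhibition above the mean of all tested compounds plus 3 SD, cut at about 24% in these data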;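 also: 0% = enzyme with DMSO and 100% = wells lacking PAFAH1B2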
Target sequence (P68402 whole entry, looked up): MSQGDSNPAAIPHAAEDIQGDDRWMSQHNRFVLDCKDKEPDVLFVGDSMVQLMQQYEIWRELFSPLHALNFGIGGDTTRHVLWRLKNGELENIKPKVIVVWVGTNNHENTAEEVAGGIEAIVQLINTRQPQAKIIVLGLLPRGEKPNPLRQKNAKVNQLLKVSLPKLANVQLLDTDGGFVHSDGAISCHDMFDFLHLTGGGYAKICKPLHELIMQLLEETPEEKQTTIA
ZTA counter: blocks Epstein-Barr virus ZTA, an EBNA-1 counter-screen; inhibition, % at 11 µM; 320,000 tested, 0.15% active; ZTA-DNA binding, fluorescence polarization; in the data active = inhibition above about 33%
Target sequence (P03206 whole entry, looked up): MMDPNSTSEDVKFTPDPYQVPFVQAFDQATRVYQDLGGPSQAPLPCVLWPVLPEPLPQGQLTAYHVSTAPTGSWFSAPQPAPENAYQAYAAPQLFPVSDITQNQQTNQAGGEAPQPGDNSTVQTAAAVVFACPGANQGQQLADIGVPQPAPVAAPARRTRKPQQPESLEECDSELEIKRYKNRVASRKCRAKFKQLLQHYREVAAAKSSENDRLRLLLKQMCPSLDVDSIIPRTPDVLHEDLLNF
PAFAH1B3 FP inh: PAFAH1B3 (human) inhibition; inhibition, % at 3.39 µM; recombinant PAFAH1B3, FP-rhodamine probe, fluorescence polarization; 340,000 tested, 0.28% active; AID 492972;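 active = inhibition above the screen-wide average of all tested compounds plus 3 SD, cut at about 25% in these data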;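 also: 0% = enzyme with DMSO only and 100% = wells lacking PAFAH1B3 protein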
Target sequence (Q15102 whole entry, looked up): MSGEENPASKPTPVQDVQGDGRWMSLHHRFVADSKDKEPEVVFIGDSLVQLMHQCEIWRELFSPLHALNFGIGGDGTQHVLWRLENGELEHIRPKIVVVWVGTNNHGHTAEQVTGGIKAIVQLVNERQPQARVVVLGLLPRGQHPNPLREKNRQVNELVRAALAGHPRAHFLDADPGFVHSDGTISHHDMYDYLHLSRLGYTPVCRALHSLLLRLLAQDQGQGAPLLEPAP
EBNA-1 inh: blocks EBNA-1 binding to DNA. 300,000 tested, 0.34% active. AID 1950. EBNA-1 DNA binding, fluorescence polarization. inhibition, % at 14.8 µM; in the data active = inhibition above about 28%
PAFAH2 inh: inhibitors of human PAFAH2 | 340,000 tested, 0.99% active | recombinant PAFAH2, FP-rhodamine activity probe, fluorescence polarization | inhibition, % at 3.39 µM | Q99487 | AID 492956;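 active = inhibition above the mean over all tested compounds plus 3 SD, cut at about 30% in these data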;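 also: inhibitors block probe labeling of enzyme so polarization drops; 0% = enzyme with DMSO and 100% = wells lacking PAFAH2 protein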
rCAG binder: r(CAG) repeat RNA binding; 370,000 tested, 1.3% active; inhibition, % at 3 µM; TO-PRO-1 dye displacement fluorescence;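 active = inhibition above the plate cutoff, the mean of all test compounds on that plate plus 3 SD, cut at about 35% in these data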;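 also: 0% = DMSO alone and 100% = 100 µM mitoxantrone as full dye displacement; higher means more dye released from RNA so lower well fluorescence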
rCAG bind conf: r(CAG) RNA repeat binding, confirmation. shares compounds with rCAG binder. 4,300 tested, 70% active. inhibition, % at 3 µM. TO-PRO-1 dye displacement fluorescence;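 active = inhibition above a per-plate cutoff, the mean inhibition of sample wells plus 3 SD, cut at about 35% in these data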;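 also: loss of TO-PRO-1 fluorescence as compound displaces dye from 1x1 AA loop RNA; 0% = DMSO only wells and 100% = 100 µM mitoxantrone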
DNA CAG counter: counter-screen for rCAG RNA binders: DNA CAG dye complex inhibitors. shares compounds with rCAG binder. d(CAG) DNA oligo TO-PRO-1 dye displacement, fluorescence. inhibition, % at 3 µM. 4,300 tested, 94% active;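 active = inhibition above its plate's cutoff, the mean test-well inhibition plus 3 SD, cut at about 4.8% in these data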;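 also: 0% = DNA dye mix with DMSO and 100% = 100 µM mitoxantrone; hits displace the dye from DNA and so lower well fluorescence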
DNA CAG DR: DNA CAG dye complex inhibition, dose response counter-screen; AID 686960; DNA CAG/GTC duplex TO-PRO-1 dye displacement fluorescence; IC50, µM; shares compounds with rCAG binder; 250 tested, 20% active; in the data active = IC50 below about 10 µM
Numbers without * were called inactive; i = inactive; nt = not tested or not shown.

SMILES | PAFAH1B2 inh | ZTA counter | PAFAH1B3 FP inh | EBNA-1 inh | PAFAH2 inh | rCAG binder | rCAG bind conf | DNA CAG counter | others
CC(C)(C)c1ccc(-c2nnc(SCC(=O)Nc3ccc4c(c3)OCCO4)n2-c2ccc(Cl)cc2)cc1 | nt | nt | nt | nt | nt | 11 | nt | nt
CCOc1cc(CC(=O)N[C@@H](CC(C)C)c2ccccc2N2CCCCC2)ccc1C(=O)O | 8 | 8 | 2 | 3 | -3 | 47* | 36* | 9.8*
O=C1/C(=C\c2ccco2)SC(=S)N1c1ccc(O)cc1 | -1 | -10 | 2 | 9 | -6 | 16 | nt | nt
Cc1ccnc(NC(=S)NC(=O)/C=C/c2ccco2)c1 | -4 | -10 | 9 | -3 | 12 | 15 | nt | nt
COc1cccc(C(=O)N2CCCC(Nc3ccc(C)c(C)c3)C2)c1 (stereo not drawn) | 4 | 22 | 2 | 2 | 4 | -5 | nt | nt
COc1ccc(N2C(=NC(=O)CC3CCCCC3)SC3CS(=O)(=O)CC32)cc1 (stereo not drawn) | 7 | -16 | 10 | 6 | 4 | 1 | nt | nt
O=C(NNC(=S)Nc1cccc(C(F)(F)F)c1)c1cccc(Cl)c1 | 13 | 6 | 13 | 5 | 14 | 47* | 48* | 14*
CN(C)c1ccc(CNC(=O)C2(C)Cc3c(-c4cccc(C(N)=O)c4)ccnc3O2)cc1 (stereo not drawn) | nt | nt | nt | nt | nt | -1 | nt | nt
O=c1cc(-c2ccc([N+](=O)[O-])cc2)nc2cc(-c3ccc(F)cc3)[nH]n12 | 58* | -2 | 10 | 1 | 17 | 35* | 50* | 15*
CCOC(=O)c1sc(N=NC2=C(O)CCCC2=O)c(C(=O)OCC)c1C | -5 | -2 | 2 | -1 | 10 | 57* | 33 | 17*
Cn1nc([N+](=O)[O-])c(C(C#N)c2ccccn2)c(Cl)c1=O (stereo not drawn) | -2 | 1 | 0 | 4 | 2 | 5 | nt | nt
C/C(=N\NC(=O)c1ccc(Cl)c(S(=O)(=O)Nc2ccccc2Cl)c1)c1ccncc1 | -3 | 8 | 4 | 6 | 9 | 51* | 41* | 11*
O=C(NCCc1c[nH]c2ccccc12)OCc1cn(-c2ccccc2Cl)nn1 | nt | nt | nt | nt | nt | 5 | nt | nt
O=C(Nc1ccc(S(=O)(=O)Nc2nccs2)cc1)c1cc(-c2ccccn2)nc2ccccc12 | -2 | 13 | 8 | 11 | 6 | 66* | 61* | 26*
O=C1NN(c2ccc(Cl)cc2)C(=O)/C1=C\c1ccc(-c2cccc(C(=O)O)c2)o1 | 21 | nt | 27* | nt | 36* | 97* | 66* | 28*
O=C1NN(c2ccccc2)C(=O)/C1=C\c1ccc(-c2cc([N+](=O)[O-])ccc2O)o1 | 13 | nt | 33* | nt | 30* | 36* | 44* | 19*
Cc1ccnc(NS(=O)(=O)c2cc(-c3cc(C)no3)ccc2C(C)C)c1 | 2 | 1 | 0 | 1 | 0 | 8 | nt | nt
O=C(Nc1cccc(-c2nc3ccccc3c(=O)o2)c1)c1ccccc1 | -8 | 17 | -18 | 6 | -21 | 36* | 7 | 2
O=C1Nc2ccccc2C1=O | -1 | 6 | -5 | -4 | 2 | 0 | nt | nt
CCn1nc([N+](=O)[O-])c(C(C#N)c2nc3cc(C(F)(F)F)ccc3s2)c(Cl)c1=O (stereo not drawn) | 31* | 1 | 15 | 4 | 42* | 94* | 87* | 60*
CC1CCC(NC(=O)CN2C(=O)NC3(CCCCCC3)C2=O)CC1 (stereo not drawn) | 2 | -9 | 4 | nt | 1 | 0 | nt | nt
O=C(CN(Cc1ccccc1Cl)C(=O)CNS(=O)(=O)c1ccc(F)cc1)NCC1CCCO1 (stereo not drawn) | -1 | 9 | -5 | -2 | 4 | 1 | nt | nt
Cc1cc(Nc2ccc(Cl)cc2)nc(-c2ccccc2O)n1 | 5 | nt | 2 | nt | -8 | 25 | nt | nt
O=C(Nc1cc(C(=O)Nc2ccccc2C(=O)O)cc(C(=O)Nc2ccccc2C(=O)O)c1)c1ccccc1 | -4 | 5 | 5 | 11 | -108 | 77* | 86* | 61*
Cc1cccc(/C=C2\Sc3ccc(C(=O)N4CCC(C)CC4)cc3N(C)C2=O)c1 | 2 | -11 | 6 | 1 | 4 | 2 | nt | nt
SMILES | PAFAH1B2 inh | ZTA counter | PAFAH1B3 FP inh | EBNA-1 inh | PAFAH2 inh | rCAG binder | rCAG bind conf | DNA CAG counter | others
O=C(OC1CCOC1=O)c1cccc(S(=O)(=O)Nc2cccc(Cl)c2)c1 (stereo not drawn) | -4 | 3 | 9 | 2 | 16 | 35* | 24 | 9.1*
Clc1cccc(CSc2ncnc3sc4c(c23)CCCC4)c1 | nt | nt | nt | nt | nt | 3 | nt | nt
O=S(=O)(/N=C(/Nc1ccc(Cl)c(S(=O)(=O)Nc2ccccc2Cl)c1)c1ccc(F)cc1)c1ccccc1 | 9 | 6 | 0 | 0 | 2 | 66* | 71* | 26* | DNA CAG DR=>30
Cc1ccc(-c2csc(NC(=S)NC(=O)/C=C/c3ccco3)n2)cc1 | -4 | -5 | -6 | -2 | -34 | 38* | 22 | 11*
COc1ccc(C(=O)CSc2nnc(-c3ccco3)n2C)cc1 | 7 | -11 | 1 | -1 | -6 | 5 | nt | nt
Cc1ccc(-n2ccc(=O)c(C(=O)Nc3ccc(S(=O)(=O)Nc4nccs4)cc3)n2)cc1 | -1 | 23 | 6 | 5 | 2 | 25 | nt | nt
CCOc1ccc(OCCC(=O)OCC(=O)N2CCN(S(=O)(=O)c3ccc(C)cc3C)CC2)cc1 | 2 | nt | -1 | nt | 7 | 4 | nt | nt
Cc1cc(Cl)cc2c(N=Nc3ccccc3C(=O)O)c(O)[nH]c12 | 2 | 14 | 8 | 7 | 27 | 39* | 92* | 76*
O=C(N/C(=C\c1ccc(-c2ccccc2)o1)C(=O)N1CCOCC1)c1ccccc1 | 7 | nt | 7 | nt | 5 | -3 | nt | nt
O=C1Nc2ccc3sc4ccccc4c3c2C1=O | nt | -11 | nt | 0 | nt | 36* | 17 | 14*
O=C(NNC(=S)Nc1cccc(C(F)(F)F)c1)c1ccccc1Cl | 8 | -6 | 11 | 6 | 9 | 25 | nt | nt
CCc1sc(C(C2C(=O)CC(C)(C)CC2=O)C2C(=O)CC(C)(C)CC2=O)cc1[N+](=O)[O-] | 0 | 3 | 3 | -1 | 12 | 37* | 23 | 6.4*
C/C(=N\NC(=O)c1cccc(S(=O)(=O)Nc2ccc(C)cc2C)c1)c1ccncc1 | 6 | nt | 1 | nt | 3 | 8 | nt | nt
O=C(O)c1ccc(Cl)cc1Nc1nc2cc(Cl)ccc2o1 | 21 | -13 | -1 | -4 | 15 | 73* | 84* | 62*
CS(=O)(=O)Cc1ccc(C(=O)N2CCCC2c2cccs2)cc1 (stereo not drawn) | 6 | -9 | 8 | -3 | -5 | 1 | nt | nt
Cc1nn(CCc2nn[nH]n2)c2nc(-c3ccc(Br)cc3)cc(C(F)(F)F)c12 | 5 | 18 | 6 | 2 | 9 | 44* | 71* | 25* | DNA CAG DR=i
